TGFb inhibitor: qHTS for Inhibitors of TGF-b; hit rate 1.2% among 410,000; Potency, µM (titrated, usually from 46.1 µM), for inactives: at the highest dose activity, negative = inhibition, hits mostly inhibitors; HepG2 CAGA-GFP TGF-b/SMAD3 reporter, GFP fluorescence, 18 h; TGF-beta stimulated, 500 pg/mL final; AID 588855, 2011; also: potency is read from the fitted curve at half-maximal effect; % is scaled to controls: 0 for no effect and ±100 for the full control effect; nearly all actives have a fitted effect of over 65% in size
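First, reporter cells (HEPG2 CAGA-GFP) rested 2 h at 37 degrees C. Next, compounds were pinned in and TGF-beta added to 500 pg/mL final. After 18 h, GFP was imaged per cell and summed per well.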
IL1B secr inh: qHTS for Inhibitors of Inflammasome Signaling: IL-1-beta AlphaLISA Primary Screen; THP-1 LPS/ATP IL-1B secretion, AlphaLISA, 16 h; active compounds read low; activity change, % at 57.5 µM; hit rate 4.7% among 360,000; in the data active = activity change below about -50%; inconclusive = mostly about -30% to -49%; also: % is scaled to controls: 0 for no effect and ±100 for the full control effect
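THP-1 cells pretreated 1 hr with compounds (up to 57.5 uM final), then stimulated with LPS (250 ng/mL final) plus ATP (1.25 mM final); secreted IL-1B measured by AlphaLISA after 16 hr, decreased signal indicating inhibition.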
HepG2 tox-1: qHTS for Inhibitors of TGF-b: Cytotox Counterscreen | hit rate 0.76% among 410,000 | AID 588856, 2011 | Potency, µM (doses to about 46.1 µM), inactives show top-dose activity change, negative = cytotoxicity, most hits filed as cytotoxic | HepG2 CAGA-GFP viability, ATP luminescence, 18 h; also: potency is read from the fitted curve at half-maximal effect
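HepG2 CAGA-GFP cells (1000/well, DMEM with 1% FBS) received compound, then TGF-beta at 500 pg/mL final, and were incubated 18 hours at 37 degrees C. Viability was read by CellTiter-Glo luminescence. Media-only wells were set as complete cell-killing and DMSO as no toxicity.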
DT40 TDP1 no CPT: qHTS for Inhibitors of human tyrosyl-DNA phosphodiesterase 1 (TDP1): qHTS in cells in absence of CPT; AID 686978, 2013; hit rate 15% among 420,000; Potency, µM (highest dose often 46.2 µM), for inactives: at the highest dose activity change, negative = growth inhibition, usual class: inhibitors; DT40 Tdp1-/- hTDP1 cells, no CPT, ATP luminescence, 48 h; also: potency is read from the fitted curve at half-maximal effect; % is scaled to controls: 0 for no effect and ±100 for the full control effect; nearly all actives have a fitted effect of over 55% in size
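A cellular qHTS used chicken DT40 cells lacking endogenous Tdp1 but carrying stably transfected human TDP1. Compounds were applied without camptothecin, and cell growth kinetics were judged by ATP-dependent luminescence after ≥48 hr.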
TDP1 inh: qHTS Assay for Inhibitors of Tyrosyl-DNA Phosphodiesterase (TDP1); Tyrosyl-DNA phosphodiesterase 1 (Homo sapiens), Q9NUW8; recombinant TDP1, AlphaScreen DNA substrate cleavage; Potency, µM (doses to about 130 µM), inactives show at the highest dose activity change, negative = inhibition, most hits filed as inhibitors; hit rate 0.28% among 350,000; also: potency is read from the fitted curve at half-maximal effect; % is scaled to controls: 0 for no effect and ±100 for the full control effect; nearly all actives have a fitted effect of over 40% in size
Target sequence (Q9NUW8 whole entry, looked up): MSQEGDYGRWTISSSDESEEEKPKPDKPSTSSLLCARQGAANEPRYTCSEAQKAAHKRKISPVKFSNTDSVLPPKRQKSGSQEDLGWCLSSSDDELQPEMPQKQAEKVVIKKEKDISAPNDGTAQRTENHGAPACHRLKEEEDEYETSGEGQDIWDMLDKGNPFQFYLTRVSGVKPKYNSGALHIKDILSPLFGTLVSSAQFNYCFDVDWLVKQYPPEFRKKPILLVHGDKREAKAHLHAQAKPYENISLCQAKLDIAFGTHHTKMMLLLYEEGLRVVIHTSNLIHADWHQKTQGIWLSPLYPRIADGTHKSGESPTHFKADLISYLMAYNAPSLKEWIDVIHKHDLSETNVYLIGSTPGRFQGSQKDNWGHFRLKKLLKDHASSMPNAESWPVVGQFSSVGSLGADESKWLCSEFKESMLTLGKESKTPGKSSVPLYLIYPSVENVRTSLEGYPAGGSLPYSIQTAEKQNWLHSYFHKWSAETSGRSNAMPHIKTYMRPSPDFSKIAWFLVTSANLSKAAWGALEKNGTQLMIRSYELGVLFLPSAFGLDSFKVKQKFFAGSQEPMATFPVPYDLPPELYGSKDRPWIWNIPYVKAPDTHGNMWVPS
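Tdp1 1 nM final; 15 min RT w/ cpd; substrate 15 nM, 5 min; beads 10 ug/ml, 10 min; AlphaScreen read. Neg ctrl: no enzyme.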
DT40 TDP1 CPT: qHTS for Inhibitors of human tyrosyl-DNA phosphodiesterase 1 (TDP1): qHTS in cells in presence of CPT. hit rate 12% among 420,000. chicken DT40 Tdp1-/-;hTDP1 cells + 20 nM CPT, ATP luminescence, 48 h. AID 686979, 2013. Potency, µM (doses to about 46.2 µM), for the others: top-dose activity change, negative = growth inhibition, usual class: inhibitors; also: potency is read from the fitted curve at half-maximal effect; % is scaled to controls: 0 for no effect and ±100 for the full control effect; nearly all actives have a fitted effect of over 55% in size
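Cell growth measured by CellTiter-Glo luminescence after a minimum 48 h, 37 C compound exposure with 20 nM CPT in Tdp1-knockout DT40 cells stably expressing hTDP1, seeded 400/well; qHTS titration format.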
TGFb confirm: qHTS for Inhibitors of TGF-b: Confirmation of Cherry Picks | shares compounds with TGFb inhibitor | hit rate 63% among 1,600 | Potency, µM (doses to about 46.1 µM), for inactives: at the highest dose activity, negative = inhibition, most hits filed as inhibitors | HepG2 CAGA-GFP TGF-b reporter, GFP fluorescence, 18 h; cells stimulated with TGF-beta, 500 pg/mL; also: potency is read from the fitted curve at half-maximal effect; % is scaled to controls: 0 for no effect and ±100 for the full control effect; nearly all actives have a fitted effect of over 65% in size
HepG2 tox-2: qHTS for Inhibitors of TGF-b: Cytotox Counterscreen for Cherry Picks | AID 720535, 2013 | shares compounds with TGFb inhibitor | HepG2 CAGA-GFP viability, ATP luminescence, 18 h; cells stimulated with TGF-beta, 500 pg/mL | hit rate 27% among 1,600 | Potency, µM (highest dose often 46.1 µM), for the others: at the highest dose activity, negative = cytotoxicity, hits mostly inhibitors; also: potency is read from the fitted curve at half-maximal effect; % is scaled to controls: 0 for no effect and ±100 for the full control effect; nearly all actives have a fitted effect of over 70% in size
TGFb CCL64 inh: qHTS for Inhibitors of TGF-b: CCL64 Cells Orthogonal Assay for Cherry Picks; CCL64 CAGA-GFP reporter, TGF-b stimulated, GFP fluorescence, 18 h; Potency, µM (titrated, usually from 46.1 µM), for the others: at the top dose activity, negative = inhibition, most hits filed as inhibitors; hit rate 41% among 1,600; shares compounds with TGFb inhibitor; also: potency is read from the fitted curve at half-maximal effect; nearly all actives have a fitted effect of over 65% in size
COP TGFb inh: qHTS for Inhibitors of TGF-b: Hit Validation in HepG2 Cells using COP promoter. shares compounds with TGFb inhibitor. HepG2 COP-GFP TGF-b reporter, GFP fluorescence, 18 h; cells stimulated by added recombinant TGF-beta. Potency, µM (top dose mostly 46.1 µM), for the others: at the top dose activity, negative = inhibition, hits mostly inhibitors. hit rate 3% among 1,600; also: potency is read from the fitted curve at half-maximal effect; nearly all actives have a fitted effect of over 70% in size
* marks the source's active call; other numbers are inactive results; i = inactive; ? = inconclusive; nt = no result shown; [ ] = remark or other dose. Compounds with a hit are over-represented: about 19% of the library has one in this group of screens. Unless noted, calls follow the shape of the dose curve; as a rule, active = well fitted curve in the direction sought with a large enough effect; inconclusive = small, poorly fitted or top-dose-only effect, or another doubt; inactive = no such curve, though single readings can be large; an effect the other way counts as inactive or inconclusive.

SMILES | TGFb inhibitor | IL1B secr inh | HepG2 tox-1 | DT40 TDP1 no CPT | TDP1 inh | DT40 TDP1 CPT | TGFb confirm | HepG2 tox-2 | TGFb CCL64 inh | COP TGFb inh
Cc1ccccc1S(=O)(=O)Cc1ccc(C(=O)NCCN(C)Cc2ccccc2)o1 | -2% | 7 | -39% | -6% | 1% | -28% | nt | nt | nt | nt
OC(COC(c1ccccc1)c1ccccc1)CN1CCN(c2cccc(Cl)c2)CC1 (centres undefined) | 16µM* | ? | -13% | ? | -5% | 21µM* | 18µM* | ? | ? | 41%
COC(=O)c1sccc1NC(=O)CN1CCN(c2ccc(F)cc2)CC1 | 11µM* | -18 | -17% | ? | 7% | ? | ? | ? | -3% | 10%
COc1ccc2cc(-c3ccccc3F)ncc2c1 | ? | 67 | -31% | ? | -10% | ? | -9% | -21% | 0% | 9%
Cc1cccc(C)c1-n1ncc(C(=O)N2CCN(c3ncccn3)CC2)c1C1CCN(C(=O)OC(C)(C)C)CC1 | 16% | nt | 3% | ? | 3% | ? | nt | nt | nt | nt
COc1ccc2[nH]c3c(c2c1)CCN1C(=O)C(CC(=O)NCCc2ccccn2)C[C@H](C(=O)N(C(C)C)C(C)C)[C@@]31C (some centres undefined) | -29% | -22 | -13% | ? | 1%[56.1 µM] | ? | nt | nt | nt | nt
COc1ccc(CN2C(=O)C(CC(=O)NCC3CCCCC3)CC(C(=O)N(C)C)=C2C)cc1 (centres undefined) | -1% | -24 | -5% | ? | nt | ? | nt | nt | nt | nt
COc1cccc(CNC(=O)C2CCCCN2S(=O)(=O)c2ccc(F)cc2)c1 (centres undefined) | -20% | nt | -23% | ? | 3% | ? | nt | nt | nt | nt
O=C(CSC1=NNC(c2ccccn2)S1)Nc1ccc(C(F)(F)F)cc1 (centres undefined) | ? | 153 | -23% | 3.7µM* | nt | 4.1µM* | -20% | -22% | ? | -1%
O=C(COc1cccc2cccnc12)Nc1cccc(S(=O)(=O)N2CCCC2)c1 | -1% | -29 | 4% | ? | 1% | ? | nt | nt | nt | nt
CN(C)/C(=N\S(=O)(=O)c1ccccc1)c1ccc(Cl)cc1 | 2% | ? | 6% | -1% | nt | -7% | nt | nt | nt | nt
CN(C)CCNC(=O)c1cccc2[nH]c(-c3ccncc3)nc12 | 10µM* | -82* | -41% | 13µM* | nt | 13µM* | 16µM* | 21µM* | 13µM* | 21%
CN(Cc1ccccc1)C(=O)c1[nH]c(C(F)(F)F)nc1-c1ccccc1 | -10% | 12 | -13% | -20% | nt | 2% | nt | nt | nt | nt
COc1ccc(C(=O)Nc2ccc3oc(Cc4ccc(Cl)cc4)nc3c2)cc1OC | 16µM* | 7 | -23% | ? | 5% | ? | ? | -18% | 13% | 0%
CCC(=O)NC(Nc1sc2c(c1C(=O)OC)CCC2)C(Cl)(Cl)Cl (centres undefined) | 11µM* | 11 | 9% | 15µM* | 1% | 15µM* | 21µM* | -10% | ? | -27%
COC(=O)c1c(NC(NC(=O)C(C)(C)C)C(Cl)(Cl)Cl)sc2c1CCC2 (centres undefined) | 13µM* | 44 | -2% | ? | 0% | ? | 9.2µM* | ? | ? | 53%
CCc1ccccc1N(CC)C(=O)c1c(C)oc2ncn(C)c(=O)c12 | -18% | nt | -18% | ? | 3% | ? | nt | nt | nt | nt
COc1ccccc1NC(=O)C1CCN(c2cnccn2)CC1 | -15% | nt | -9% | 5% | -2% | -20% | nt | nt | nt | nt
CC(C(=O)N1CCc2ccccc21)N1CCN(c2cccc(C(F)(F)F)c2)CC1 (centres undefined) | 7.1µM* | ? | -39% | ? | 6% | -13% | ? | 3% | ? | -9%
O=C(Cn1ccc(NC(=O)OCc2ccccc2)nc1=O)NCCCN1CCCC1=O | -2% | 1 | 13% | -4% | 5% | -8% | nt | nt | nt | nt
Cc1nnc(SC(=O)N2c3ccccc3Sc3ccccc32)s1 | 7.1µM* | -101* | -104% | 10µM* | 1% | 13µM* | 12µM* | 15µM* | 3.3µM* | ?
COc1cc(/C=C(\C#N)c2nc3ccccc3[nH]2)cc(Br)c1OCc1ccccc1 | 11µM* | -18 | -29% | 21µM* | 5% | 18µM* | ? | ? | -19% | 22%
COc1ccccc1NC(=O)CSc1ccc2nnc(CCNC(=O)c3ccccc3)n2n1 | -17% | i | 48% | 5% | 3% | 1% | nt | nt | nt | nt

Source: PubChem BioAssay (National Center for Advancing Translational Sciences (NCATS))
